Sampled rows, rich in hits. Any-hit rate of the full collection: about 3.5%.
mHTT-CaM PPI inh: inhibitors of human mutant huntingtin-calmodulin interaction; inhibition, % at 15 µM; AID 1671202; AlphaScreen His-mHTT/GST-CaM binding, luminescence; hit rate 3.6% among 190,000; P42858
Pf apPOL block: Pf-apPOL DNA polymerase inhibition; hit rate 0.25% among 210,000; inhibition, % at 10 µM; Recombinant Pf-apPOL, molecular beacon fluorescence, 1.5 h
A number is an active result; - = inactive; . = no result given; ! = repeats disagree. Cut-off read from the data, not from the text of the source: active = inhibition above about 50%; inactive = the rest.

SMILES	mHTT-CaM PPI inh	Pf apPOL block
CC1CCCN(C(=O)c2cc3c(n2C)CCN(Cc2ccccc2)C3)C1 (stereo not drawn)	68.7	-
N#Cc1ccc(NC(=O)C2Oc3ccccc3NC2=O)cc1 (stereo not drawn)	-	-
O=C1C(=Cc2ccco2)Oc2c1ccc1c2CN(Cc2ccc3c(c2)OCO3)CO1	-	-
Cc1onc(-c2c(Cl)cccc2Cl)c1NC(=O)N=S(C)(=O)c1ccccc1 (stereo not drawn)	.	-
COc1ccc(C2CC(=O)C3=C(C2)Nc2ccccc2NC3c2cccc([N+](=O)[O-])c2)cc1OC (stereo not drawn)	-	-
O=C1OC(c2ccco2)=N/C1=C/c1ccccc1[N+](=O)[O-]	-	-
COCCNc1nc(SCc2ccccc2Cl)nc2ccccc12	58	-
N#CC1=C(N)Oc2n[nH]c(-c3ccc4c(c3)OCO4)c2C1c1ccc(Cl)cc1 (stereo not drawn)	81	-
CCN(CC)CCC(c1ccc(OC)cc1)c1c(O)cc(OC)cc1OC (stereo not drawn)	-	-
Cc1nc2c(C(=O)NC3CCCCC3)cnn2c(C)c1Cc1ccc(Cl)cc1	-	-
CCOC1=NN(c2ccc([N+](=O)[O-])cc2)C(=O)/C1=C/c1ccccc1Cl	79	-
COc1cc(CN2CCc3nc(Nc4ccc(F)cc4)ncc3C2)cc(OC)c1OC	-	-
COc1ccc(C2CC3(C)CC(=O)C2C(C#N)(C#N)C3(C#N)C#N)cc1 (stereo not drawn)	79	-
CCCC(=O)N1CCc2cc(OC)c(OC)cc2C1COc1ccc(OC)cc1 (stereo not drawn)	-	-
CC1CC(C)CN(Cc2c(O)ccc3c2OC(=Cc2ccco2)C3=O)C1 (stereo not drawn)	-	-
COc1ccc(NC(=O)CCN2CCN(c3ccccc3)CC2)c(OC)c1	-	-
Oc1c(C(Nc2cccc(C(F)(F)F)c2)c2ccccn2)ccc2cccnc12 (stereo not drawn)	99.1	-
CCCC1N=C(c2ccc(Cl)cc2)CC(c2cccc(OC)c2O)N1 (stereo not drawn)	52.0	-
Cc1ccc(CN2C(=O)C(=O)c3cc(S(=O)(=O)N4CCOCC4)ccc32)cc1	89.0	-
CC(C)n1cc(C2=CCN(C(=O)Nc3ccc(Cl)cc3)CC2)c2cccnc21	-	-
CCN(CC)C(C)CN1c2ccccc2Sc2ccccc21 (stereo not drawn)	.	-
COc1ccc(C(=O)N2CCC(Nc3cccnc3)C2)cc1F (stereo not drawn)	-	-
Cc1cc([N+](=O)[O-])ccc1-c1ccc(C(=O)NCCCN2CCOCC2)o1	-	-
CC1CCN(c2nnc(C(=O)NCc3ccccn3)c3ccccc23)CC1	-	-
CC1=NN(c2ccccc2)C(C2=C(C)CCCC2(C)C)C1 (stereo not drawn)	-	-
SMILES	mHTT-CaM PPI inh	Pf apPOL block
CN(C)c1ncncc1N1CCC(C(=O)N2CCN(c3ccccc3F)CC2)CC1	-	-
C(#Cc1ccc2oc3ccc(C#Cc4ccccc4)cc3c2c1)c1ccccc1	-	.
CN1CCN(C(=O)CSc2nc3c(c(C(F)(F)F)c2C#N)CCC3)CC1	62	.
COc1c(C)cnc(CO)c1C	.	-
COc1ccc(/C=C2\SC(=O)N(CN3CCOCC3)C2=O)c(OC)c1	-	-
Cc1ccc(S(=O)(=O)NCCC2CCN(C(=O)c3ccccc3)CC2)cc1	-	-
CC(=O)N1c2c(cc(Br)cc2S(=O)(=O)N2CCc3ccccc32)CC1C (stereo not drawn)	-	-
COc1ccc(C2(C(=O)N3CCCC3c3nc(-c4ccc(C)cc4)no3)CC2)cc1 (stereo not drawn)	-	-
COc1ccc(-c2ccc(N(C)C)cc2)cc1[C@H]1[C@@H]2C=CCC[C@@]2(C)C(=O)N1Cc1ccccc1	73.3	-
CC(C)c1ccc(CN2CC(C(=O)Nc3nc4ccccc4s3)CC2=O)cc1 (stereo not drawn)	100	-
CCOC(=O)Cc1csc(NC(=O)c2ncccn2)n1	83.6	-
Nc1ccc(-c2nc3ccccc3n2CCOc2ccccc2)cc1	-	-
CCOCCCNC(=O)CCS(=O)(=O)c1cc(Br)cc2c1N(C(=O)CC)CC2	-	-
Cn1cc(SCc2ccc(F)cc2)c2ccccc21	-	-
CCCC(=O)N1CCN(c2nc(C(C)C)c3c(c2C#N)CC(C)(C)OC3)CC1	-	89
COc1cc(NC(=O)c2ccccc2)c(OC)cc1NC(=O)COc1ccccc1	59	-
CCn1nccc1C(=O)N1CCC(c2noc(N)c2C)CC1	-	-
CCc1ccc(CNC(=O)C2CCN(c3cc(=O)n(C)c(=O)n3CC)CC2)cc1	-	-
Cc1ccc(/C=C2\N=C(c3cccc(Cl)c3)OC2=O)cc1	-	-
OC(COCC1CC2CCC1C2)CN1CCC(Cc2ccccc2)CC1 (stereo not drawn)	-	-
CC1(C)C(C=C(Cl)Cl)C1C(=O)Nc1sc2c(c1C(N)=O)CCCC2 (stereo not drawn)	100	-
CCOCN(C(=O)CSc1nc2ccccc2[nH]1)c1c(C)cccc1CC	-	-
CCOC(CNC(=O)c1ccc2c(c1)ncn2-c1ccc(C(C)C)cc1)OCC	-	-
CCC1CCCCN1C(=O)C1CCCN1C(C)=O (stereo not drawn)	-	-
O=C(NCc1ccccc1)c1cc2n(n1)CCCN(Cc1ccccc1)C2=O	-	-
CCCCNC(=O)c1c(Cl)nc(Cl)c(Cl)c1C	-	-
CN(CC12CC3CC(CC(C3)C1)C2)C(=O)COc1ccccc1	-	-

High-throughput results from PubChem BioAssay.
